Screen size: about 5,500 compounds; about 2,000 (36%) were called active. About 18% were inconclusive and are not listed. The list shows a part of the results. Unmarked numbers belong to inactive results. Cut-off read from the data, not from the text of the source: active = normalized growth mostly below about 0.91 (no sharp cut-off); inconclusive = no clear call, values can overlap the other calls; inactive = mostly above about 0.92.
Assay: chemical genetic growth profiling, strain panel (AID 1159580);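 note: tested at 20 µM; growth read once vehicle control cultures reached saturation at 30 °C; 1 = growth at the plate median or of vehicle wells; lower values mean less growth of the strain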
Settings: S. cerevisiae deletion strains, growth OD
[1] = locus YDL101C, strain DUN1, stronger effect = lower value
[2] = locus YHR030C, strain SLT2, stronger effect = lower value

Cc1ccc(S(=O)(=O)n2c(Sc3ccc([N+](=O)[O-])cc3[N+](=O)[O-])nc3cc(C)ccc32)cc1
normalized growth (locus YAR019C, strain CDC15, stronger effect = lower value): 0.996 | normalized growth (locus YBL105C, strain PKC1, stronger effect = lower value): 0.972 | normalized growth (locus YBR135W, strain CKS1, stronger effect = lower value): 0.983 | normalized growth (locus YBR136W, strain MEC1, stronger effect = lower value): 0.986 | normalized growth (locus YBR160W, strain CDC28, stronger effect = lower value): 0.986 | normalized growth (locus YDL017W, strain CDC7, stronger effect = lower value): 0.986 | normalized growth (locus YDL028C, strain MPS1, stronger effect = lower value): 0.992 | normalized growth [1]: 0.989 | normalized growth (locus YDL108W, strain KIN28, stronger effect = lower value): 0.987 | normalized growth (locus YDL132W, strain cdc53, stronger effect = lower value): 0.989 | normalized growth (locus YDL214C, strain PRR2, stronger effect = lower value): 0.947 | normalized growth (locus YDR052C, strain DBF4, stronger effect = lower value): 0.987 | normalized growth (locus YDR054C, strain cdc34, stronger effect = lower value): 0.986 | normalized growth (locus YDR226W, strain ADK1, stronger effect = lower value): 0.987 | normalized growth (locus YDR477W, strain SNF1, stronger effect = lower value): 0.968 | normalized growth (locus YER123W, strain YCK3, stronger effect = lower value): 0.92 | normalized growth (locus YER133W, strain GLC7, stronger effect = lower value): 0.945 | normalized growth (locus YFL009W, strain cdc4, stronger effect = lower value): 0.989 | normalized growth (locus YFL029C, strain CAK1, stronger effect = lower value): 0.988 | normalized growth (locus YFR003C, strain YPI1, stronger effect = lower value): 0.986 | normalized growth (locus YFR019W, strain FAB1, stronger effect = lower value): 0.961 | normalized growth (locus YFR028C, strain CDC14, stronger effect = lower value): 0.99 | normalized growth (locus YGR040W, strain KSS1, stronger effect = lower value): 0.97 | normalized growth (locus YGR052W, strain FMP48, stronger effect = lower value): 0.966 | normalized growth (locus YGR092W, strain DBF2, stronger effect = lower value): 0.86 | normalized growth [2]: 0.839 (active) | normalized growth (locus YHR079C, strain IRE1, stronger effect = lower value): 0.884 | normalized growth (locus YHR082C, strain KSP1, stronger effect = lower value): 1.04 | normalized growth (locus YHR205W, strain SCH9, stronger effect = lower value): 0.868 | normalized growth (locus YIL147C, strain SLN1, stronger effect = lower value): 0.99 | normalized growth (locus YJL095W, strain BCK1, stronger effect = lower value): 0.879 | normalized growth (locus YJL128C, strain PBS2, stronger effect = lower value): 0.939 | normalized growth (locus YJL157C, strain FAR1, stronger effect = lower value): 0.936 | normalized growth (locus YJR016C, strain ILV3, stronger effect = lower value): 0.986 | normalized growth (locus YJR066W, strain TOR1 (second series), stronger effect = lower value): 0.898 | normalized growth (locus YJR066W, strain TOR1, stronger effect = lower value): 1 | normalized growth (locus YKL048C, strain ELM1, stronger effect = lower value): 0.947 | normalized growth (locus YKL067W, strain YNK1, stronger effect = lower value): 0.935 | normalized growth (locus YKL101W, strain HSL1, stronger effect = lower value): 0.917 | normalized growth (locus YKL193C, strain SDS22, stronger effect = lower value): 0.996 | normalized growth (locus YKL203C, strain TOR2, stronger effect = lower value): 1 | normalized growth (locus YLR113W, strain HOG1, stronger effect = lower value): 0.748 (active) | normalized growth (locus YLR133W, strain CKI1, stronger effect = lower value): 0.932 | normalized growth (locus YLR403W, strain SFP1, stronger effect = lower value): 0.917 | normalized growth (locus YML070W, strain DAK1, stronger effect = lower value): 0.926 | normalized growth (locus YMR001C, strain CDC5, stronger effect = lower value): 0.987 | normalized growth (locus YMR205C, strain PFK2 (second series), stronger effect = lower value): 0.947 | normalized growth (locus YMR277W, strain FCP1, stronger effect = lower value): 0.988 | normalized growth (locus YNL006W, strain LST8, stronger effect = lower value): 0.971 | normalized growth (locus YNL020C, strain ARK1, stronger effect = lower value): 0.898 | normalized growth (locus YNL161W, strain CBK1, stronger effect = lower value): 0.968 | normalized growth (locus YNL183C, strain NPR1, stronger effect = lower value): 0.958 | normalized growth (locus YNL207W, strain RIO2, stronger effect = lower value): 0.984 | normalized growth (locus YNL222W, strain SSU72, stronger effect = lower value): 0.975 | normalized growth (locus YNL307C, strain MCK1 (second series), stronger effect = lower value): 0.901 | normalized growth (locus YOL078W, strain AVO1, stronger effect = lower value): 0.987 | normalized growth (locus YOL136C, strain PFK27, stronger effect = lower value): 0.919 | normalized growth (locus YOR061W, strain CKA2, stronger effect = lower value): 0.873 | normalized growth (locus YOR119C, strain RIO1, stronger effect = lower value): 1.03 | normalized growth (locus YOR231W, strain MKK1, stronger effect = lower value): 0.887 | normalized growth (locus YOR329C, strain SCD5, stronger effect = lower value): 0.968 | normalized growth (locus YPL031C, strain PHO85, stronger effect = lower value): 0.951 | normalized growth (locus YPL153C, strain RAD53, stronger effect = lower value): 0.964 | normalized growth (locus YPL204W, strain HRR25, stronger effect = lower value): 0.931 | normalized growth (locus YPL209C, strain IPL1, stronger effect = lower value): 0.971 | normalized growth (locus YPL256C, strain CLN2, stronger effect = lower value): 0.862 | normalized growth (locus YPR025C, strain CCL1, stronger effect = lower value): 0.988 | normalized growth (locus YPR106W, strain ISR1, stronger effect = lower value): 0.989 | normalized growth (locus YPR111W, strain DBF20, stronger effect = lower value): 0.966 | normalized growth (strain NNK1, stronger effect = lower value): 0.982 | normalized growth (strain TSCII, stronger effect = lower value): 0.986

Cc1nc(-c2nnc(Sc3ccc(C(F)(F)F)cc3[N+](=O)[O-])n2C)cs1
normalized growth (locus YAL013W, strain DEP1, stronger effect = lower value): 1.01 | normalized growth (locus YBR229C, strain ROT2, stronger effect = lower value): 1.01 | normalized growth (locus YCL061C, strain MRC1, stronger effect = lower value): 0.995 | normalized growth [1]: 1 | normalized growth (locus YDR150W, strain NUM1, stronger effect = lower value): 0.993 | normalized growth (locus YEL061C, strain CIN8, stronger effect = lower value): 0.998 | normalized growth (locus YGR078C, strain PAC10, stronger effect = lower value): 1.01 | normalized growth [2]: 0.965 | normalized growth (locus YHR087W, strain rtc3, stronger effect = lower value): 1.02 | normalized growth (locus YJR043C, strain POL32, stronger effect = lower value): 1.01 | normalized growth (locus YJR075W, strain HOC1, stronger effect = lower value): 0.987 | normalized growth (locus YLR039C, strain RIC1, stronger effect = lower value): 0.965 | normalized growth (locus YLR058C, strain SHM2 (second series), stronger effect = lower value): 1.01 | normalized growth (locus YLR085C, strain ARP6, stronger effect = lower value): 1.14 | normalized growth (locus YLR262C, strain YPT6, stronger effect = lower value): 0.844 | normalized growth (locus YML094W, strain GIM5, stronger effect = lower value): 1.01 | normalized growth (locus YMR219W, strain ESC1, stronger effect = lower value): 1 | normalized growth (locus YMR263W, strain SAP30, stronger effect = lower value): 1.02 | normalized growth (locus YNL153C, strain GIM3, stronger effect = lower value): 0.998 | normalized growth (locus YNL298W, strain CLA4 (second series), stronger effect = lower value): 1.01 | normalized growth (locus YNL322C, strain KRE1, stronger effect = lower value): 1 | normalized growth (locus YNR030W, strain Alg12, stronger effect = lower value): 1.01 | normalized growth (locus YPL055C, strain LGE1, stronger effect = lower value): 1.02 | normalized growth (locus YPL241C, strain CIN2, stronger effect = lower value): 1 | normalized growth (locus YPR135W, strain CTF4, stronger effect = lower value): 0.956
